Rows were chosen to be rich in hits. Some 1.1% of all compounds tested hit in one or more screens of this group.
HTR5A inv ag: inverse agonist of human HTR5A in OPRM1-OPRD1 counter-screen; P47898; HTR5A cell line, luminescence, inverse agonism; inhibition, % at 9.3 µM; 340,000 compounds, 0.083% hits; in the data active = inhibition mostly above about 23%, no sharp cut-off; inactive = mostly below about 18%;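 also: 0% = cells with DMSO and 100% = no-cell wells with DMSO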
Target sequence (P47898 whole entry, looked up): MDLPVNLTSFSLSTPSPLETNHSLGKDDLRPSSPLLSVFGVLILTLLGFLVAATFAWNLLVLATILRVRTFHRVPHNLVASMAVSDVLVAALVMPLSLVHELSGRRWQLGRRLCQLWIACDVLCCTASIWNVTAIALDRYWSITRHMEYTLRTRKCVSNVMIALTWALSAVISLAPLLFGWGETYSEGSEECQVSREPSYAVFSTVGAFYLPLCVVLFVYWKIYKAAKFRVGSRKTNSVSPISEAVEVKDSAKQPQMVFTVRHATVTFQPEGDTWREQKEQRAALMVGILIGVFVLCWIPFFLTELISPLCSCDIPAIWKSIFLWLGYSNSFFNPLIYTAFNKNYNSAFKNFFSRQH
HTR5A ag: HTR5A agonism, opioid heterodimer counter-screen | HTR5A agonist assay, luminescence, cell-based | P47898 | activation, % at 9.3 µM | 340,000 compounds, 0.61% hits; in the data active = activation mostly above about 9.5%, no sharp cut-off; inactive = mostly below about 7.6%;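 also: 0% = cells with vehicle only and 100% = reference agonist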
MOR-DOR inv ag: mu-delta opioid heterodimer inverse agonism; cell-based MOR-DOR heterodimer luminescence; inhibition, % at 9.3 µM; 340,000 compounds, 0.21% hits; AID 504357; in the data active = inhibition above about 22%, passing the limit was not always enough;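 also: 0% = cells with DMSO and 100% = wells without cells with DMSO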
MOR-DOR ag: agonists of human mu-delta opioid receptor heterodimerization; 340,000 compounds, 0.3% hits; P35372+P41143; cells, OPRM1-OPRD1 heterodimerization, luminescence; activation, % at 9.3 µM;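 also: 0% = vehicle-treated cells and 100% = reference agonist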
MOR-DOR ag conf: OPRM1-OPRD1 heterodimer agonism, confirmation | 830 compounds, 45% hits | AID 504904 | activation, % at 9.3 µM | cells, MOR-DOR heterodimerization, luminescence complementation | shares compounds with MOR-DOR ag;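 also: 0% = vehicle-treated cells and 100% = reference agonist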
HTR5A ag counter: activates human HTR5A in OPRM1-OPRD1 agonist counter-screen; AID 504905; 830 compounds, 8% hits; activation, % at 9.3 µM; HTR5A agonist counterscreen, cell luminescence; shares compounds with MOR-DOR ag; in the data active = activation above about 17%;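 also: 0% = vehicle-treated cells and 100% = reference agonist response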
Active calls of the source: *; i = inactive; x = not tested or not shown. Rule as the data show it, unless noted: active = activation above about 18%; inactive = the rest.

SMILES	HTR5A inv ag	HTR5A ag	MOR-DOR inv ag	MOR-DOR ag	MOR-DOR ag conf	HTR5A ag counter
O=C(Nc1cc(S(=O)(=O)Nc2ccc(Cl)cc2)ccc1N1CCCCC1)c1ccc(F)cc1Cl	-5.2	2.9	-9.3	1.7	x	x
Cc1c(CCOC(=O)c2ccccc2)sc[n+]1CC(=O)c1ccc(Br)cc1	-17.2	5.8	-288.0	35.7*	54.0*	-1.0
COc1cc(/C=N/N=C2/C(=O)Nc3ccccc32)ccc1O	12.3	-4.7	13.4	-2.6	x	x
C(=N/Nc1nc(-c2ccccc2)cc(-c2ccccc2)n1)/c1cccnc1	14.1	3.8	-15.5	2.9	x	x
CNC[C@H](Cc1ccccc1)NC[C@@H](Cc1cccc2ccccc12)NCCc1ccc(C)cc1	-10.9	1.0	-167.2	29.7*	3.6	-1.4
CC1CCC(C(C)C)C(OC(=O)COC(=O)c2cc(O)ccc2N)C1 (centres undefined)	-44.0	7.3	-133.7	24.4*	-0.1	-10.0
CCOc1ccc(CN(C(=O)c2oc3cc(C)ccc3c2C)C2CCS(=O)(=O)C2)cc1 (centres undefined)	-0.2	1.9	-27.8	5.4	x	x
CCN(Cc1ccccc1)S(=O)(=O)c1ccc(C(=O)N(CCCN(C)C)c2nc3c(F)cccc3s2)cc1	-6.5	-0.9	i	144.2*	26.4*	3.3
CCCSc1cc(NCCOC(=O)CCC)c([N+](=O)[O-])c2nonc12	-25.2	0.9	9.2	-1.6	x	x
COc1ccc(CN2CCN(CC(O)Cn3c4ccccc4c4ccccc43)CC2)cc1 (centres undefined)	5.8	-2.2	-105.5	20.7*	24.2*	-1.9
COc1ccc(NC(=O)CSc2nc3nc(C)cc(C)n3n2)cc1	-11.2	3.9	9.4	-1.5	x	x
COc1cc(NC(=O)c2cccc(C)c2)ccc1NC(=O)c1cc2ccccc2o1	-3.9	1.0	-167.0	30.1*	48.6*	5.6
Cn1c(=N)n(CC(=O)c2ccc(Br)cc2)c2ccccc21	21.8	0.4	-180.1	34.0*	24.9*	0.2
Cn1c(CN2CCN(c3cccc(Cl)c3)CC2)nc2ccccc21	11.0	2.8	-140.5	28.6*	123.6*	1.6
Cc1ccc(S(=O)(=O)NN=C2CCC(C(C)(C)C)CC2)cc1[N+](=O)[O-] (centres undefined)	-35.7	9.8	5.7	-1.1	x	x
COc1ccc([C@H]2CC(=O)C=C(c3c(C)cc(C)cc3C)C2)cc1	-25.2	-0.8	-153.6	26.6*	-0.1	3.5
COc1cccc(CN(C)C(=O)Cn2cc(C)c(=O)[nH]c2=O)c1	-9.2	2.5	9.4	-2.0	x	x
OCC1(CCc2ccccc2)CCN(Cc2ccccc2Cl)CC1	10.6	-4.1	-259.5	54.8*	85.7*	2.4
Cc1cccc(CC(Cc2nc3ccccc3[nH]2)c2nc3ccccc3[nH]2)c1 (centres undefined)	12.0	-5.0	-109.0	18.3*	2.1	-3.9
CCOc1c(Br)cc(C(=O)NCCCn2ccnc2)cc1OC	-2.8	0.7	-0.3	0.1	x	x
O=C(Nc1cccc(-c2cnc3ccccc3n2)c1)c1ccccc1	2.2	-0.7	14.3	-2.7	x	x
CCCN1CCC(=NNC(=O)CSc2cc(C)c(Br)cc2C)CC1	6.2	-1.8	-2.3	0.4	x	x
Cc1c(C(=O)OCC(=O)N(C)c2ccccc2)oc2ccccc12	7.8	-0.8	1.5	-0.5	x	x
O=C(c1sc2ccccc2c1Cl)N(Cc1ccccc1Cl)C1CCS(=O)(=O)C1 (centres undefined)	-11.8	4.0	-274.6	51.6*	18.1*	4.0
CCc1ccc(NC(=O)Nc2ccc3c(c2)N(C)C(=O)CS3)cc1	-10.9	3.6	-487.7	96.3*	55.0*	4.7
SMILES	HTR5A inv ag	HTR5A ag	MOR-DOR inv ag	MOR-DOR ag	MOR-DOR ag conf	HTR5A ag counter
O=C1N/C(=C/c2cccn2-c2ccccc2)C(=O)N1Cc1ccc(F)cc1	-5.0	1.0	-14.1	2.8	x	x
COc1cccc(N2CCN(c3ncnc4c3[nH]c3ccc(F)cc34)CC2C)c1 (centres undefined)	-25.0	15.2*	-255.7	43.0*	-4.3	-7.8
Cc1ccccc1NC1=C/C(=N\S(=O)(=O)c2ccc(C(=O)O)cc2)c2ccccc2C1=O	4.7	-1.9	-63.3	11.3	x	x
CCCCNC(=S)NNC(=O)c1cc(C2CC2)nc2ccccc12	-3.5	1.0	11.6	-2.2	x	x
CN(C)c1ccc(N2C(=NC(=O)c3ccccc3)SC3CS(=O)(=O)CC32)cc1 (centres undefined)	-6.2	-4.7	13.8	-2.6	x	x
Cc1cccc(C)c1NC(=S)N1CCCN(Cc2ccc(F)cc2)C1	-12.1	-0.1	1.4	-0.3	x	x
O=C(c1sc2ccccc2c1Cl)N(Cc1ccco1)C1CCS(=O)(=O)C1 (centres undefined)	-26.3	-0.2	-283.3	53.2*	54.3*	-0.3
Cc1ccc(NC(=O)NCC(c2ccccc2)N(C)C)cc1 (centres undefined)	8.2	-2.3	i	352.9*	23.2*	16.7*
O=C(COc1ccc(/C=N/NC(=O)c2cc3ccccc3o2)cc1Br)Nc1ccccc1	-57.0	4.2	-264.1	44.8*	40.9*	14.6
CCc1ccc(C(=O)COC(=O)CNC(=O)c2ccc(Br)o2)cc1	5.3	3.0	20.6	-3.7	x	x
C=CC[C@@H](CC(=O)N(CCO)Cc1ccccc1)C(=O)N[C@@H](COC(=O)[C@@H](CC=C)CC(=O)OC(C)(C)C)Cc1c[nH]c2ccccc12	-54.0	8.8	-131.4	28.6*	1.7	-2.6
C=CS(=O)(=O)N(Cc1ccccc1Br)[C@H](CO)CC(C)C	-7.9	3.1	4.8	-0.9	x	x
CCOc1ccc(S(=O)(=O)N2CCCC(C(=O)N3CCN(CC)CC3)C2)cc1Cl (centres undefined)	-1.5	0.6	-2.8	0.4	x	x
CCOC(=O)C1(CC2CC2)CCN(Cc2cnc(N(C)C)s2)CC1	-26.4	-2.0	-181.7	34.8*	1.5	2.8
Cc1cc2[nH]c3c4ccccc4nc(C)c3c2cc1C	-22.5	6.0	-171.6	34.7*	68.0*	13.6
CC1CC(C)CN(S(=O)(=O)c2ccc3c(c2)CC(=O)N3)C1 (centres undefined)	-9.6	3.9	6.7	-1.7	x	x
CCOC(=O)C1(CCc2ccccc2)CCN(Cc2c(O)cccc2OC)CC1	5.8	-2.3	i	292.4*	-1.4	-8.2
O=C(N/N=C/c1cccnc1)c1ccccc1OCc1ccc(Br)cc1	8.1	-2.9	-125.5	23.8*	13.8	5.1
